This is a sample that favours compounds with a hit; in the whole collection about 5.9% have one here.
Gal4-VP16 FLuc – VP16 counterscreen qHTS for inhibitors of ROR gamma transcriptional activity; Drosophila S2 Gal4-VP16 UAS-luciferase, luminescence, 20 h; AID 2546, 2010; 310,000 tested, 3.5% active; Potency, µM (top dose mostly 53.6 µM), most hits filed as inhibitors;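 note: Gal4-VP16 expression switched on by copper sulfate through the metallothionein promoter; nearly all actives have a fitted effect of over 50% in size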
GLP1R cytotox – qHTS of GLP-1 Receptor Inverse Agonists: Cytotox Screen. HEK293 cAMP-luciferase reporter cells, luminescence, 24 h. Potency, µM (series often up to 38.3 µM), usual class: inhibitors. 410,000 tested, 0.13% active;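 note: loss of luciferase light is scored as toxicity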
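Cells in DMEM/10% Nu serum/1% pen-strep, 1536-well format. Pre-incubated 12 h, dosed with 23 nL compound, incubated a further 24 h. Luciferase detection, 12 min at room temp, luminescence.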
RORgamma inh – qHTS for inhibitors of ROR gamma transcriptional activity; Nuclear receptor ROR-gamma (Mus musculus), P51450; Drosophila S2 Gal4-RORgamma UAS-luciferase reporter, 20 h; Potency, µM (series often up to 53.6 µM), usual class: inhibitors; 310,000 tested, 5.4% active; AID 2551, 2010; note: nearly all actives have a fitted effect of over 60% in size
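Drosophila S2 cells stably expressing Gal4-DBD/mouse RORγ fusion under metallothionein promoter plus UAS-luciferase; compound 1 h, then 700 uM CuSO4 induction for 20 h at ambient temperature; inhibition read as reduced luminescence.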
GLP1R ag – qHTS of GLP-1 Receptor Agonists; HEK293 GLP-1R CRE-luciferase, luminescence, 4-6 h; cells express a hypersensitive GLP-1R form; Potency, µM (series often up to 45.6 µM), hits mostly activators; 380,000 tested, 0.007% active; AID 624172, 2012
Target sequence (P43220 whole entry, looked up): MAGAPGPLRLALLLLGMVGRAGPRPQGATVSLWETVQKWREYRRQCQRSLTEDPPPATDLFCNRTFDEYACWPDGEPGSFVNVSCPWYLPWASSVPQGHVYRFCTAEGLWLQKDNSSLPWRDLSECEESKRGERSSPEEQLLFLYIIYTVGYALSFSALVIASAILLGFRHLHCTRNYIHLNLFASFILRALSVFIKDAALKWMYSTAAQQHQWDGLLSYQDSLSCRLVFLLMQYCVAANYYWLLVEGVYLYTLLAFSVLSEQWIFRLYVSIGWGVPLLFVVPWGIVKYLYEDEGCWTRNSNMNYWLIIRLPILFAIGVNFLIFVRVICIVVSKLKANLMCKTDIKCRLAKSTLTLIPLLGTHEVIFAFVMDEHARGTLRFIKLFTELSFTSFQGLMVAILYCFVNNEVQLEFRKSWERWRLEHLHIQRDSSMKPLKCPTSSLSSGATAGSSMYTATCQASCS
GLP-1R inv ag – qHTS of GLP-1 Receptor Inverse Agonists (Inhibition Mode); AID 624417, 2012; HEK293 GLP-1R CRE-luciferase, luminescence, 24 h; GLP-1R form is constitutively active; Glucagon-like peptide 1 receptor (Homo sapiens), P43220; Potency, µM (doses to about 38.3 µM), actives largely listed as inhibitors; 410,000 tested, 1.6% active; note: nearly all actives have a fitted effect of over 55% in size
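qHTS in 1536-well format: reporter HEK293 cells expressing constitutive GLP-1R activity in DMEM + 10% Nu serum, 24 hr with compounds at 37 deg C, luminescence read after 12 min with detection reagent.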
Hits are given with their value; 0 = inactive; ? = inconclusive; - = not tested or not shown; [ ] = another dose, or the depositor's remark. Calls come from the whole dose curve; as a rule, active = well fitted curve in the direction sought with a large enough effect; inconclusive = small, poorly fitted or top-dose-only effect, or another doubt; inactive = no such curve, though single readings can be large; an effect the other way counts as inactive or inconclusive.

SMILES	Gal4-VP16 FLuc	GLP1R cytotox	RORgamma inh	GLP1R ag	GLP-1R inv ag
CC12CCC(C/C1=N/NC(=O)Nc1ccccc1)C2(C)C (stereo not drawn)	0	0	0	0	?
O=C(NCc1ccco1)c1ccccc1NS(=O)(=O)c1ccc(Cl)s1	0	0	0	0	?
CCc1ccccc1N1C(=O)N(CC(=O)c2ccc(Cl)cc2)c2ccccc2S1(=O)=O	-	0	-	0	0
O=C(COc1ccccc1)OC(C(=O)c1ccccc1)c1ccccc1 (stereo not drawn)	0	0	11.2µM	0	0
Cc1cccc(Nc2nc3c(s2)CCCC3)c1	0	?	0	0	?
CCCc1cnc(NCCNCC(O)COc2ccc(Cl)c(Cl)c2)nc1 (stereo not drawn)	0	?	0	0	5µM
Cc1onc(-c2ccccc2)c1C(=O)N/N=C/c1ccc([N+](=O)[O-])s1	11µM	?	11µM	0	?
CCOc1ccc(CNC(=O)CCC(=O)N2CC3CCCN3c3ccccc32)cc1 (stereo not drawn)	-	0	-	-	0
Nc1cccc2c1C(=O)N(C(=O)/C=C/c1cccc(F)c1)C2=O	22µM	0	?	0	0
Clc1ccc2c(c1)c1cc(Cl)ccc1n2CN1CCOCC1	0	0	0	0	5µM
C=CCOC[C@@H]1CN2[C@H](c3ccc(Br)cc3)[C@@H](C)CC[C@H]2C(=O)O1	0	-	0	-	-
CN(C)CCNC(=O)c1cccc2nc3cccc(F)c3nc12	-	0	-	0	6.3µM
CCN1CNC(=S)N(C(C)c2ccccc2)C1 (stereo not drawn)	12.6µM	0[1.53 µM]	10µM	0	0
O=C(NC(=S)N1CCCc2ccccc21)c1ccco1	?	0	?	0	?
Cc1cccc(Nc2nc3c(S(=O)(=O)c4ccc(Br)cc4)nnn3c3ccsc23)c1C	-	0	-	-	0
CC1(C)CC[C@]2(C(=O)n3ccnc3)CC[C@]3(C)[C@H](C(=O)C=C4[C@@]5(C)C=C(C#N)C(=O)C(C)(C)[C@@H]5CC[C@]43C)[C@@H]2C1	-	0	-	0	2.5µM
CCCn1c(-c2ccc(F)cc2)nc2c(N3CCN(C)CC3)nc(C)nc21	0	-	0	-	-
CN(C)c1ccc(/C=N/N2C(=S)SC(C)(C)C2N(O)C(=O)Nc2ccc([N+](=O)[O-])cc2)cc1 (stereo not drawn)	0	0	7.94µM	0	?
Cc1ccc2c(c1)N=C(c1ccccc1)CC(C(Cl)Cl)=N2	?	0	11µM	0	?
C=C1SC(Nc2c(C)cc(C)cc2C)=NC12CCCCC2	0.63µM	0	?	0	?
O=C(Nc1ccccc1)C1Cc2c(-c3ccccc3Oc3ccccc3)ccnc2O1 (stereo not drawn)	-	0	-	0	?
Cc1[nH]c2ccccc2c1CN1CCc2ccccc2C1	?	0	11.2µM	0	0
O=C(CCCCCNc1nc(=S)[nH]c2ccccc12)NCCc1ccccc1	0	0	?	0	0
CCOc1cc(CNC(=O)c2ccc3c(c2)N(C)C(=O)C2CCCCN32)ccc1OC (stereo not drawn)	-	0	-	-	0
CCCC(=O)NC(=S)Nc1cccc(NC(=O)c2ccccc2)c1	3.5µM	0	?	0	?
SMILES	Gal4-VP16 FLuc	GLP1R cytotox	RORgamma inh	GLP1R ag	GLP-1R inv ag
N/C(=N\OC(=O)CC1CCCCC1)c1ccc([N+](=O)[O-])cc1	35µM	0	0	0	0
COc1ccc(CNC(=O)c2ccc3c(c2)CCN3S(=O)(=O)c2ccc(Cl)cc2)cc1	-	0	-	-	0
O=C(c1ccccc1)N1N=C(c2cccs2)CC1c1ccccc1O (stereo not drawn)	0	0	0	0	8.9µM
CCCC(=O)c1cc(O)c(O)cc1O	0	-	0	0	-
CCn1c2ccccc2c2cc(/C=N/NC(=O)c3ccncc3)ccc21	?	0	8.9µM	0	?
Cc1nnc(SC(C)C(=O)N2CCc3ccccc32)s1 (stereo not drawn)	0	0	0	0	0
Cc1ccc(NC(=O)c2ccc(Nc3c([N+](=O)[O-])cc([N+](=O)[O-])cc3[N+](=O)[O-])cc2)cc1	1.3µM	?	?	0	0
c1ccc(CNc2ccnc(-c3cccnc3)n2)cc1	0	-	0	-	-
CCOC(=O)c1c(C(F)(F)C(F)(F)C(F)(F)C(F)(F)F)n[nH]c1C	0	?	0	0	10µM
Cc1ccc(C(=O)c2oc3ccccc3c2NC(=O)COc2ccccc2Cl)cc1	-	0	-	0	0
O=C(NCc1ccccc1)c1cccnc1Sc1ccccc1	0	0	0	0	0
CC(C)C[C@@H](CC(=O)N[C@@H](CCC(=O)O)CC(=O)O)NC(=O)[C@@H]1CNCC[C@H]1NC(=O)C[C@H](CCCN)NC(=O)C[C@H](CO)NC(=O)[C@@H]1CCCC[C@H]1N	0	-	0	-	-
COc1ccc(-n2nnnc2SCC(=O)NCCc2ccccc2)cc1	-	0	-	0	0
NC(N)=NN=C(c1ccc(F)cc1)c1ccc(C(F)(F)F)cc1	-	?	-	0	1.1µM
C=CCNC(=S)N1CCN(c2ccccc2Cl)CC1	0	0	0	0	?
CC(=O)OCC1(C)CN(c2ccccc2)NC1=O (stereo not drawn)	?	0	13µM	0	?
Cc1ccc(C(=O)Nc2ccc3ncccc3c2)cc1	11µM	0	14µM	0	?
CCOC(=O)c1c(NC(=O)/C=C/c2ccc(OCC)cc2)sc2c1CCCC2	-	0	-	0	0
O=C(N/N=C/c1ccc2c(c1)OCO2)c1sc2cc(Cl)ccc2c1Cl	0	0	0[10 µM]	0	0
CCC(=O)Nc1nonc1-c1nc2ccccc2n1CCC(C)C	0	0	0	0	?
COc1ccc(N2CCN(C(=O)COc3ccccc3C#N)CC2)cc1	-	0	-	-	0
COc1ccc(NC(=S)NNc2ccc([N+](=O)[O-])cc2S(=O)(=O)Nc2ccc(C)cc2C)cc1	0	?	?	0	?
N#Cc1ccc(CSc2nnc(-c3ccccn3)n2-c2ccccc2)cc1	0	0	0	0	0
COC(=O)N1[C@H]2CC[C@@]3(C)CC(=O)C[C@]1(C)C3c1ccccc12	0	-	0	-	-
CCNC(=S)NNC(=O)c1cc(-c2ccc(OC)cc2)nc2ccccc12	3.5µM	0	1.4µM	0	0
Cc1c(C)n(Cc2ccccc2)c2ccc(C(=O)NCCc3ccccc3Cl)cc12	-	0	-	-	10µM
COc1cccc(-c2cn3nc4c(nc3n2)CCCC4)c1	?	0	0	0	2.5µM
CC(C)CC(=O)NC(=S)Nc1ccccn1	20µM	0	0	0	0
